Laboratory results reported in PubChem BioAssay AID1159580 (chemical genetic matrix, 2015).
In all, about 5,500 compounds went through this assay and about 2,000 (36%) were called active. Inconclusive results (about 18%) are left out. No stated cut-off is given here; in the data, active means normalized growth mostly below about 0.91 (no sharp cut-off); inconclusive means no clear call, values can overlap the other calls; inactive means mostly above about 0.92. The list shows a part of the results.

Experiment: chemical genetic growth profiling, strain panel (AID 1159580);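 further: tested at 20 µM; growth read once vehicle control cultures reached saturation at 30 °C; 1 = growth at the plate median or of vehicle wells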
Conditions: growth OD

Measured: normalized growth

COc1ccc2c(=O)ccoc2c1
inactive: S. cerevisiae deletion strains, locus YJR043C, strain POL32, stronger effect = lower value 1.01 | S. cerevisiae deletion strains, locus YJR075W, strain HOC1, stronger effect = lower value 1.04 | S. cerevisiae deletion strains, locus YKL009W, strain mrt4, stronger effect = lower value 0.99 | S. cerevisiae deletion strains, locus YKL068W, stronger effect = lower value 1.03 | S. cerevisiae deletion strains, locus YKL085W, strain MDH1 (second series), stronger effect = lower value 1.03 | S. cerevisiae deletion strains, locus YKL085W, strain MDH1, stronger effect = lower value 1.03 | S. cerevisiae deletion strains, locus YKL160W, strain elf1, stronger effect = lower value 1.02 | S. cerevisiae deletion strains, locus YKL190W, strain CNB1, stronger effect = lower value 1.02 | S. cerevisiae deletion strains, locus YKR001C, strain vps1, stronger effect = lower value 0.947 | S. cerevisiae deletion strains, locus YKR026C, strain gcn3, stronger effect = lower value 1.03 | S. cerevisiae deletion strains, locus YKR091W, strain srl3, stronger effect = lower value 1.02 | S. cerevisiae deletion strains, locus YLL001W, strain dnm1, stronger effect = lower value 1.02 | S. cerevisiae deletion strains, locus YLL026W, stronger effect = lower value 1.02 | S. cerevisiae deletion strains, locus YLL041C, strain sdh2, stronger effect = lower value 0.972 | S. cerevisiae deletion strains, locus YLR027C, strain aat2, stronger effect = lower value 1.02 | S. cerevisiae deletion strains, locus YLR039C, strain RIC1, stronger effect = lower value 1.01 | S. cerevisiae deletion strains, locus YLR058C, strain SHM2, stronger effect = lower value 1.02 | S. cerevisiae deletion strains, locus YLR102C, strain apc9, stronger effect = lower value 1.01 | S. cerevisiae deletion strains, locus YLR221C, strain rsa3, stronger effect = lower value 1.03 | S. cerevisiae deletion strains, locus YLR258W, strain gsy2, stronger effect = lower value 1.02 | S. cerevisiae deletion strains, locus YLR262C, strain YPT6 (second series), stronger effect = lower value 1.04 | S. cerevisiae deletion strains, locus YLR262C, strain YPT6, stronger effect = lower value 1.06 | S. cerevisiae deletion strains, locus YLR268W, strain sec22, stronger effect = lower value 0.987 | S. cerevisiae deletion strains, locus YLR320W, strain mms22, stronger effect = lower value 1.03 | S. cerevisiae deletion strains, locus YLR330W, strain CHS5, stronger effect = lower value 1.02 | S. cerevisiae deletion strains, locus YLR342W, strain FKS1 (second series), stronger effect = lower value 1.03 | S. cerevisiae deletion strains, locus YLR342W, strain FKS1, stronger effect = lower value 1.02 | S. cerevisiae deletion strains, locus YLR357W, strain rsc2, stronger effect = lower value 1.02 | S. cerevisiae deletion strains, locus YLR370C, strain arc18, stronger effect = lower value 1.02 | S. cerevisiae deletion strains, locus YLR371W, strain rom2, stronger effect = lower value 1.02 | S. cerevisiae deletion strains, locus YLR384C, strain iki3, stronger effect = lower value 1.02 | S. cerevisiae deletion strains, locus YLR418C, strain cdc73, stronger effect = lower value 0.979 | S. cerevisiae deletion strains, locus YML016C, strain PPZ1, stronger effect = lower value 1.01 | S. cerevisiae deletion strains, locus YML032C, strain rad52, stronger effect = lower value 0.993 | S. cerevisiae deletion strains, locus YML120C, strain ndi1, stronger effect = lower value 1.03 | S. cerevisiae deletion strains, locus YML124C, strain tub3, stronger effect = lower value 1.01 | S. cerevisiae deletion strains, locus YMR058W, strain fet3, stronger effect = lower value 1.02 | S. cerevisiae deletion strains, locus YMR078C, strain ctf18, stronger effect = lower value 1.01 | S. cerevisiae deletion strains, locus YMR125W, strain sto1, stronger effect = lower value 1.03 | S. cerevisiae deletion strains, locus YMR129W, stronger effect = lower value 1.02 | S. cerevisiae deletion strains, locus YMR205C, strain PFK2, stronger effect = lower value 1.03 | S. cerevisiae deletion strains, locus YMR223W, strain ubp8, stronger effect = lower value 0.986 | S. cerevisiae deletion strains, locus YMR231W, strain pep5, stronger effect = lower value 1.02 | S. cerevisiae deletion strains, locus YMR263W, strain SAP30, stronger effect = lower value 1.02 | S. cerevisiae deletion strains, locus YMR307W, strain GAS1, stronger effect = lower value 1.02 | S. cerevisiae deletion strains, locus YNL067W, strain RPL9B, stronger effect = lower value 1.01 | S. cerevisiae deletion strains, locus YNL071W, strain lat1, stronger effect = lower value 1.05 | S. cerevisiae deletion strains, locus YNL128W, strain TEP1, stronger effect = lower value 1.03 | S. cerevisiae deletion strains, locus YNL153C, strain GIM3, stronger effect = lower value 1.01 | S. cerevisiae deletion strains, locus YNL209W, strain ssb2, stronger effect = lower value 1.02 | S. cerevisiae deletion strains, locus YNL233W, strain BNI4, stronger effect = lower value 1.01 | S. cerevisiae deletion strains, locus YNL248C, strain rpa49, stronger effect = lower value 1.03 | S. cerevisiae deletion strains, locus YNL250W, strain rad50, stronger effect = lower value 1.05 | S. cerevisiae deletion strains, locus YNL271C, strain bni1, stronger effect = lower value 1 | S. cerevisiae deletion strains, locus YNL298W, strain CLA4, stronger effect = lower value 0.977 | S. cerevisiae deletion strains, locus YNL307C, strain MCK1, stronger effect = lower value 0.984 | S. cerevisiae deletion strains, locus YNL322C, strain KRE1 (second series), stronger effect = lower value 1.03 | S. cerevisiae deletion strains, locus YNL322C, strain KRE1, stronger effect = lower value 1.02 | S. cerevisiae deletion strains, locus YNR049C, strain mso1, stronger effect = lower value 1.02 | S. cerevisiae deletion strains, locus YNR052C, strain pop2, stronger effect = lower value 1 | S. cerevisiae deletion strains, locus YOL006C, strain TOP1, stronger effect = lower value 0.962 | S. cerevisiae deletion strains, locus YOL012C, strain htz1 0.848 | S. cerevisiae deletion strains, locus YOL147C, strain pex11, stronger effect = lower value 1.01 | S. cerevisiae deletion strains, locus YOR001W, strain rrp6, stronger effect = lower value 1.03 | S. cerevisiae deletion strains, locus YOR061W, strain CKA2, stronger effect = lower value 1.02 | S. cerevisiae deletion strains, locus YOR069W, strain VPS5, stronger effect = lower value 1.01 | S. cerevisiae deletion strains, locus YOR070C, strain gyp1, stronger effect = lower value 1.02 | S. cerevisiae deletion strains, locus YOR080W, strain dia2, stronger effect = lower value 1.01 | S. cerevisiae deletion strains, locus YOR083W, strain WHI5, stronger effect = lower value 1.02 | S. cerevisiae deletion strains, locus YOR106W, strain vam3, stronger effect = lower value 1.03 | S. cerevisiae deletion strains, locus YOR136W, strain idh2, stronger effect = lower value 1.01 | S. cerevisiae deletion strains, locus YOR144C, strain elg1, stronger effect = lower value 1 | S. cerevisiae deletion strains, locus YOR184W, strain ser1, stronger effect = lower value 0.988 | S. cerevisiae deletion strains, locus YOR265W, strain rbl2, stronger effect = lower value 1.01 | S. cerevisiae deletion strains, locus YOR270C, strain vph1, stronger effect = lower value 1.03 | S. cerevisiae deletion strains, locus YOR290C, strain snf2, stronger effect = lower value 1.04 | S. cerevisiae deletion strains, locus YOR316C, strain cot1, stronger effect = lower value 1.01 | S. cerevisiae deletion strains, locus YPL051W, strain arl3, stronger effect = lower value 1.02 | S. cerevisiae deletion strains, locus YPL055C, strain LGE1, stronger effect = lower value 1.04 | S. cerevisiae deletion strains, locus YPL078C, strain atp4, stronger effect = lower value 1.02 | S. cerevisiae deletion strains, locus YPL106C, strain sse1, stronger effect = lower value 1.01 | S. cerevisiae deletion strains, locus YPL240C, strain hsp82, stronger effect = lower value 1.03 | S. cerevisiae deletion strains, locus YPL241C, strain CIN2, stronger effect = lower value 1.02 | S. cerevisiae deletion strains, locus YPR119W, strain clb2, stronger effect = lower value 1.01 | S. cerevisiae deletion strains, locus YPR141C, strain kar3, stronger effect = lower value 1.01 | S. cerevisiae deletion strains, locus YPR163C, strain tif3, stronger effect = lower value 1.01 | S. cerevisiae deletion strains, locus YPR167C, strain met16, stronger effect = lower value 1.02 | S. cerevisiae deletion strains, strain wtn01, stronger effect = lower value 0.997 | S. cerevisiae strains, strain wild type, stronger effect = lower value 1.02
